Data taken from PubChem BioAssay (EPA / NIEHS).
Results filed as inconclusive are left out. Activity calls are given as the source filed them. The calls were made as follows, unless noted: active = hit-call score of the fitted dose curve at least 0.9, where 1 is the maximum; inactive = score below 0.9.

Experiments:
[1] = target: Transcriptional activator Myb (Homo sapiens) (UniProt P10242); assay: ATG_Myb_CIS: Attagene CIS-FACTORIAL HepG2 Assay for human Myeloblastosis (Myb) Proto-Oncogene Transcription Factor (AID 2282986); settings: HepG2 Attagene CIS-FACTORIAL Myb reporter transcription; actives raise or lower the signal
Transcriptional activator Myb (Homo sapiens), sequence (P10242 whole entry, looked up): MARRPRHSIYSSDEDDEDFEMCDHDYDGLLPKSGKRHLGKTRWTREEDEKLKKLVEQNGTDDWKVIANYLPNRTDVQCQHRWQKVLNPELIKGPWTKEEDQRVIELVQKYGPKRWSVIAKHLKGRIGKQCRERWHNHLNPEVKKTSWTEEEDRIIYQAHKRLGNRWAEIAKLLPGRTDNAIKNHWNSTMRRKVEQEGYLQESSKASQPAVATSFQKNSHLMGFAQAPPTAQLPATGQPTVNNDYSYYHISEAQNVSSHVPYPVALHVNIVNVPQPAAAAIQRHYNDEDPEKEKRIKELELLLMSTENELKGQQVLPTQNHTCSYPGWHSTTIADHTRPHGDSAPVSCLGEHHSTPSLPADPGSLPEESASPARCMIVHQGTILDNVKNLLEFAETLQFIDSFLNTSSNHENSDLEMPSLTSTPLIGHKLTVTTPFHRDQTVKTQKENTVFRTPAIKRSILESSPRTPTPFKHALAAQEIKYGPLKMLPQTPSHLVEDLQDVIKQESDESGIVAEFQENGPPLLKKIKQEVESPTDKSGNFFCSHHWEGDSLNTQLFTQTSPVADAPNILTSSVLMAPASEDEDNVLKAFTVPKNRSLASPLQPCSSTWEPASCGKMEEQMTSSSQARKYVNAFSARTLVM
Procedure, shortened: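 After 24 h of compound dosing, total RNA from transfected HepG2 cells is reverse-transcribed and the reporter sequences amplified, labeled and separated by capillary electrophoresis. Values come from bidirectional fitting against DMSO.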

[2] = target: Nuclear respiratory factor 1 (Homo sapiens) (UniProt Q16656); assay: ATG_NRF1_CIS: Attagene CIS-FACTORIAL HepG2 Assay for human Nuclear Respiratory Factor 1 (NRF1) Orphan Gene (AID 2282987); settings: HepG2 NRF1 cis-element reporter, Attagene multiplex; actives raise or lower the signal
Nuclear respiratory factor 1 (Homo sapiens), sequence (Q16656 whole entry, looked up): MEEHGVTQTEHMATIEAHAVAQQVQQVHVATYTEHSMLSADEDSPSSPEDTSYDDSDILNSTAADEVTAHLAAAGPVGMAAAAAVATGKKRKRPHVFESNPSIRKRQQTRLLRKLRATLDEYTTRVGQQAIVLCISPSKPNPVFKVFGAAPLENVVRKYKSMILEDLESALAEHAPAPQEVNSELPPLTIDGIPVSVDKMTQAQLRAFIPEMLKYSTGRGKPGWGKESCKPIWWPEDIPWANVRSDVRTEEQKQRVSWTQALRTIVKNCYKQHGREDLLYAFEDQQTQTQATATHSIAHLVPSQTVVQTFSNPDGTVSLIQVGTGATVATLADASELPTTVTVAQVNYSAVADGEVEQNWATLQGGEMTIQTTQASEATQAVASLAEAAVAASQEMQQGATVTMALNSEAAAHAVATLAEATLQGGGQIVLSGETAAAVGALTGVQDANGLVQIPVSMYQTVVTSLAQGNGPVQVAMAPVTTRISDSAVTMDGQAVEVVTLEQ
Procedure, shortened: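 Measured: fluorescent reporter-specific RT-PCR products from transfected HepG2 cells, separated by capillary electrophoresis. Exposure lasted 24 h. Analysis used bidirectional curve fitting with DMSO as negative control.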

[3] = ATG_NFI_CIS: Attagene CIS-FACTORIAL HepG2 Assay for human Nuclear Factor I (NFI) (AID 2282989); settings: HepG2 cis-regulatory reporter, NFI response element transcription; actives raise or lower the signal
Procedure, shortened: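 HepG2 cells transiently transfected with cis-element-driven multiplexed reporter transcription units, dosed for 24 h. Reporter mRNA quantified by RT-PCR, fluorescent labelling, HpaI digestion and capillary electrophoresis; bidirectional fit versus DMSO baseline.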

[4] = target: Myc proto-oncogene protein (Homo sapiens) (UniProt P01106); assay: ATG_Myc_CIS: Attagene CIS-FACTORIAL HepG2 Assay for human Myelocytomatosis (Myc) Proto-Oncogene Transcription Factor (AID 2282990); settings: HepG2, Attagene cis-reporter transcription factor activity; actives raise or lower the signal
Myc proto-oncogene protein (Homo sapiens), sequence (P01106 whole entry, looked up): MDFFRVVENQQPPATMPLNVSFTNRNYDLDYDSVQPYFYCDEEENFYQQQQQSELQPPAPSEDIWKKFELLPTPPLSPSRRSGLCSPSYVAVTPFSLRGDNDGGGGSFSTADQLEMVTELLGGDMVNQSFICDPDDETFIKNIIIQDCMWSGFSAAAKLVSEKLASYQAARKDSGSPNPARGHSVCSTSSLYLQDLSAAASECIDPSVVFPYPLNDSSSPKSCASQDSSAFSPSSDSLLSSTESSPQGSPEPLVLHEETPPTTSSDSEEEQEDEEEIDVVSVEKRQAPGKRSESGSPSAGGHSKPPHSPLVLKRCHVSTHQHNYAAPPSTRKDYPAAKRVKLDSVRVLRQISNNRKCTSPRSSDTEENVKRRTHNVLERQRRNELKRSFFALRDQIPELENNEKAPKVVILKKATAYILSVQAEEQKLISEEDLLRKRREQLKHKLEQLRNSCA
Procedure, shortened: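 HepG2, transient MRTU transfection (cis promoters, endogenous TFs); 24 h dosing; TriZol RNA → oligo(dT) RT → PCR → 6-FAM primer extension → HpaI cut → CE. Bidirectional fit vs DMSO.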

[5] = ATG_NF_kB_CIS: Attagene CIS-FACTORIAL HepG2 Assay for human Nuclear Factor Kappa B (NF-kB) (AID 2282991); settings: HepG2 Attagene cis-factorial NF-kB reporter mRNA; actives raise or lower the signal
Procedure, shortened: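 Fluorescence of labelled RT-PCR products separated by capillary electrophoresis gives reporter mRNA levels from transfected HepG2 cells exposed 24 h; values are fitted in both directions relative to DMSO.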

[6] = ATG_NRF2_ARE_CIS: Attagene CIS-FACTORIAL HepG2 Assay for human Nuclear Factor Erythroid 2 Related Factor 2 (NFR2) response to Antioxidant Response Elements (ARE) (AID 2282992); settings: HepG2 Attagene ARE/NRF2 reporter, transcription factor activity; actives raise or lower the signal
Procedure, shortened: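 Using transiently transfected HepG2 cells exposed for 24 h, reporter mRNA levels were determined by RT-PCR with fluorescent primer extension and capillary electrophoresis, analysed for gain or loss of signal against DMSO.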

[7] = ATG_Oct_MLP_CIS: Attagene CIS-FACTORIAL HepG2 Assay for human Octamer-Binding Transcription Factor (Oct) (AID 2282993); settings: HepG2 Attagene cis-factorial Oct reporter, mRNA; actives raise or lower the signal
Procedure, shortened: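 HepG2 cells transiently transfected with cis-promoter-driven multiplexed reporter transcription units, dosed for 24 h. Reporter mRNA quantified by RT-PCR, fluorescent labelling, HpaI digestion and capillary electrophoresis; bidirectional fits versus DMSO baseline.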

[8] = target: Cellular tumor antigen p53 (Homo sapiens) (UniProt P04637); assay: ATG_p53_CIS: Attagene CIS-FACTORIAL HepG2 Assay for human p53 Transcription Factor (AID 2282994); settings: HepG2 p53 cis-element reporter, Attagene mRNA; actives raise or lower the signal
Cellular tumor antigen p53 (Homo sapiens), sequence (P04637 whole entry, looked up, the tested form may be a part): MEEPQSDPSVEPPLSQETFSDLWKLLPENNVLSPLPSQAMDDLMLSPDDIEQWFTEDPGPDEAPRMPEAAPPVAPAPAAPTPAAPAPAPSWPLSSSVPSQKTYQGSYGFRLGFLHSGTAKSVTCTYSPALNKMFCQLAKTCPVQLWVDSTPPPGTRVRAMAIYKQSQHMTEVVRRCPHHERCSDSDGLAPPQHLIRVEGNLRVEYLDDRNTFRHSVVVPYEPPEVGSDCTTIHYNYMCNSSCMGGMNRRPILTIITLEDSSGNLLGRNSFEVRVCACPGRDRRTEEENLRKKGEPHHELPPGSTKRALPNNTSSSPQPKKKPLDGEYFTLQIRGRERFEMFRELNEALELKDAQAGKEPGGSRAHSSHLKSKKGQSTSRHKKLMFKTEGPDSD
Procedure, shortened: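 In HepG2 cells, reporter transcription units under cis-regulatory promoters were transiently introduced. Following 24 h treatment, RNA was processed to labelled, digested cDNA fragments read by capillary electrophoresis; fitting was bidirectional versus DMSO.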

[9] = BSK_3C_TissueFactor: BioMAP Diversity Plus: 3C Assay for Tissue Factor Biomarker Activity (AID 2282997); settings: BioMAP 3C HUVEC, tissue factor biomarker readout; actives raise or lower the signal
Procedure, shortened: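 Tissue factor on primary human umbilical vein endothelium was read by ELISA 24 h after dosing, gain or loss relative to DMSO. Cytotoxicity ran alongside via SRB (0.1%, TCA-fixed, 560 nm).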

[10] = BSK_3C_uPAR: BioMAP Diversity Plus: 3C Assay for Urokinase-type plasminogen activator receptor (uPAR) Biomarker Activity (AID 2282998); settings: BioMAP 3C HUVEC, uPAR biomarker ELISA; actives raise or lower the signal
Procedure, shortened: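 Human umbilical vein endothelial primary cells were exposed to test chemical for 24 h. Cell-surface uPAR was then quantified by ELISA, and responses were fitted bidirectionally against DMSO as negative control and baseline.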

[11] = BSK_3C_VCAM1: BioMAP Diversity Plus: 3C Assay for Vascular cell adhesion molecule 1 (VCAM1) Biomarker Activity (AID 2282999); settings: BioMAP 3C HUVEC, VCAM1 ELISA, cytokine-stimulated; actives raise or lower the signal
Procedure, shortened: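 Activity fitted in both directions relative to DMSO, with ELISA measurement of the surface marker on primary HUVEC (3C) at 24 h post-treatment; parallel SRB staining (0.1% SRB, TCA-fixed, 560 nm) flagged overt cytotoxicity.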

[12] = read-out: Intercellular Adhesion Molecule 1 (ICAM1), ICAM1 (gene 3383); assay: BSK_3C_ICAM1: BioMAP Diversity Plus: 3C Assay for Intercellular Adhesion Molecule 1 (ICAM1) Biomarker Activity (AID 2283003); settings: primary human endothelial cells (HUVEC); actives raise or lower the signal
Procedure, shortened: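 Using DMSO as baseline, bidirectional curve fitting was applied to ICAM-1 ELISA signals from HUVEC in the 3C system, measured 24 h after compound addition.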

[13] = target: Retinoic acid receptor alpha (Homo sapiens) (UniProt P10276); assay: ATG_RARa_TRANS: Attagene TRANS-FACTORIAL HepG2 Assay for human Retinoic Acid Receptor alpha (RARa) (AID 2283005; active = hit-call score of the fitted dose curve at least 0.9, where 1 is the maximum)
Retinoic acid receptor alpha (Homo sapiens), sequence (P10276 whole entry, looked up, the tested form may be a part): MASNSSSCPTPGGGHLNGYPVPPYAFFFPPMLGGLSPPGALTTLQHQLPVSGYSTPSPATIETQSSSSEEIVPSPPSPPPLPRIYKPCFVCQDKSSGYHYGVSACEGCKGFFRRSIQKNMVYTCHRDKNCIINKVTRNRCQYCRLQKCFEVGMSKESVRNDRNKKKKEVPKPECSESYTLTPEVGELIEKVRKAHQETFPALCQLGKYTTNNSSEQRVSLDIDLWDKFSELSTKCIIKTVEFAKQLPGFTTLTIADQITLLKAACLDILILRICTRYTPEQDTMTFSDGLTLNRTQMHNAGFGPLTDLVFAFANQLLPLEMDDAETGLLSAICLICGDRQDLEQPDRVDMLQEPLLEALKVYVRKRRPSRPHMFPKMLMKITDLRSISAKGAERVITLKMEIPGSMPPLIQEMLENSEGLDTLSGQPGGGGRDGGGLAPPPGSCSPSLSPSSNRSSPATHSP
Procedure, shortened: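 Reporter transcripts, measured by RT-PCR with fluorescent labeling and capillary electrophoresis after 24 h dosing, reflect activity of an exogenous human RARa–GAL4 fusion in transiently transfected HepG2. Fitted for increase relative to DMSO.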

[14] = BSK_3C_Proliferation: Cell Proliferation Assessment in the BioMAP Diversity Plus: 3C Assay (AID 2283006); settings: primary human endothelial cells (HUVEC);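 as to AC50: potency may reflect either rise or fall in cell number versus DMSO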
Procedure, shortened: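 Measured here: sulforhodamine B (0.1%) staining of TCA-fixed sub-confluent umbilical vein endothelial cultures 48 h post-dosing, absorbance 560 nm. DMSO served as negative control and baseline; both signal gain and loss were modelled.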

[15] = target: Peroxisome proliferator-activated receptor gamma (Homo sapiens) (UniProt P37231); assay: ATG_PPARg_TRANS: Attagene TRANS-FACTORIAL HepG2 Assay for human Peroxisome Proliferator-activated Receptor-gamma (PPARg) (AID 2283007; active = hit-call score of the fitted dose curve at least 0.9, where 1 is the maximum)
Peroxisome proliferator-activated receptor gamma (Homo sapiens), sequence (P37231 whole entry, looked up): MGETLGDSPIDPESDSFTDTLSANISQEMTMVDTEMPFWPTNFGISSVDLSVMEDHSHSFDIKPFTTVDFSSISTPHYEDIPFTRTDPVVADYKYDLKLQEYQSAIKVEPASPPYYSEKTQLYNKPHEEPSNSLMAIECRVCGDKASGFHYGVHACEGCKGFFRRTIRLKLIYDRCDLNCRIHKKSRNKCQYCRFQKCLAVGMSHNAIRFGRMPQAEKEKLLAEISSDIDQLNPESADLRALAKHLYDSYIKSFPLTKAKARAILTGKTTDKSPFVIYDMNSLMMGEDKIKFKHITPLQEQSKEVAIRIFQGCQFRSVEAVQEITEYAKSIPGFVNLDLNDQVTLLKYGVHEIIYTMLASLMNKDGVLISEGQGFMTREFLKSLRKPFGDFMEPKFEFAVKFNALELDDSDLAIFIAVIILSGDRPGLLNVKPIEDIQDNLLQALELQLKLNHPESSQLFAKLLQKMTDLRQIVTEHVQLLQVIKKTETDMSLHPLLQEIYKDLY
Procedure, shortened: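 Twenty-four hours after chemical dosing of transiently transfected HepG2 cells, isolated RNA was converted to cDNA, reporter sequences amplified and 6-FAM-labelled, then HpaI-digested and analysed by capillary electrophoresis. Signal increase against DMSO was fitted.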

[16] = target: Nuclear receptor subfamily 4 group A member 2 (Homo sapiens) (UniProt P43354); assay: ATG_NURR1_TRANS: Attagene TRANS-FACTORIAL HepG2 Assay for human Nuclear Receptor Related Protein 1 (NURR1) (AID 2282985; active = hit-call score of the fitted dose curve at least 0.9, where 1 is the maximum); settings: HepG2 Attagene TRANS reporter, mRNA readout
Nuclear receptor subfamily 4 group A member 2 (Homo sapiens), sequence (P43354 whole entry, looked up, the tested form may be a part): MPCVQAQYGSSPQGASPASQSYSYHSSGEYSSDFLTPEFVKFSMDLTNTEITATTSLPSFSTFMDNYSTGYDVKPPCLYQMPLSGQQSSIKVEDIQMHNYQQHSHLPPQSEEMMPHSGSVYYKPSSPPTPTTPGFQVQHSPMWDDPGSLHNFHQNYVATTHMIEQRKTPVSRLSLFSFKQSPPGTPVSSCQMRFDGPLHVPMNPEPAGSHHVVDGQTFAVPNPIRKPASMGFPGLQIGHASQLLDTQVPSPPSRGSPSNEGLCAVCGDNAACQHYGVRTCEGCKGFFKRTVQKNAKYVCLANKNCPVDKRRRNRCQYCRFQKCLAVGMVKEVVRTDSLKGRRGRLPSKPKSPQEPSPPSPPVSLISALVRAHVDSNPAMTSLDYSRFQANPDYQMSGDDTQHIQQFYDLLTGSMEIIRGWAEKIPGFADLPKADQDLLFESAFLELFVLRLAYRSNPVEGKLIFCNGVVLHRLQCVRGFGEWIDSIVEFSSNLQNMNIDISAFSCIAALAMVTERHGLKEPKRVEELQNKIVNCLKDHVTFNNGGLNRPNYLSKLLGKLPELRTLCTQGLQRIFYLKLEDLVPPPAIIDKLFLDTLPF
Procedure, shortened: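 Measures transcriptional activation by an exogenous NR-Gal4 chimera in transfected HepG2 liver cells. After 24 h, reporter RNA is reverse-transcribed, amplified and resolved by capillary electrophoresis; DMSO defines baseline.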

[17] = BSK_4H_Eotaxin3: BioMAP Diversity Plus: 4H Assay for Eotaxin 3 Biomarker Activity (AID 2283000); settings: primary human endothelial cells (HUVEC); actives raise or lower the signal
Procedure, shortened: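 Human umbilical vein endothelial cells (BSK_4H system) dosed with test chemical; Eotaxin-3 (CCL26) measured by ELISA 24 h after dosing. Bidirectional curve fitting relative to DMSO negative control as baseline.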

[18] = target: human Peroxisome Proliferator-activated Receptor alpha (PPARa), PPARA (gene 5465) (UniProt Q07869); assay: ATG_PPARa_TRANS: Attagene TRANS-FACTORIAL HepG2 Assay for human Peroxisome Proliferator-activated Receptor alpha (PPARa) (AID 2283001; active = hit-call score of the fitted dose curve at least 0.9, where 1 is the maximum)
human Peroxisome Proliferator-activated Receptor alpha (PPARa), PPARA (gene 5465), sequence (Q07869 whole entry, looked up, the tested form may be a part): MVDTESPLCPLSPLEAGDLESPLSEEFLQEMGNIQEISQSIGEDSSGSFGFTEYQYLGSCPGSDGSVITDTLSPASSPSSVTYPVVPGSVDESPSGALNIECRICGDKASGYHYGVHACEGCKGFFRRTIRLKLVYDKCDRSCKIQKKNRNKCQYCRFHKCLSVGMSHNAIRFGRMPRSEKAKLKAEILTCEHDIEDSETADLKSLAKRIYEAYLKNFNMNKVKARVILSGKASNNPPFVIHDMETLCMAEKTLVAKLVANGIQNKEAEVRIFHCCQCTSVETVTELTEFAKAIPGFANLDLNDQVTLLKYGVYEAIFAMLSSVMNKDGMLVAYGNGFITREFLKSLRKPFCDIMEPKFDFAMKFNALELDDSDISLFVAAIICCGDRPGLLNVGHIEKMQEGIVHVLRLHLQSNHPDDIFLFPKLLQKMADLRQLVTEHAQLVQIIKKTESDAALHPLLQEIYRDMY
Procedure, shortened: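 Transfected HepG2 cells treated with test chemical for 24 h. RNA isolated, reverse-transcribed with oligo(dT), PCR-amplified, FAM-labelled and HpaI-digested. Fragments sized by capillary electrophoresis; gain-of-signal fit relative to DMSO.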

[19] = target: human Peroxisome Proliferator-activated Receptor delta (PPARd), PPARD (gene 5467) (UniProt Q03181); assay: ATG_PPARd_TRANS: Attagene TRANS-FACTORIAL HepG2 Assay for human Peroxisome Proliferator-activated Receptor delta (PPARd) (AID 2283002; active = hit-call score of the fitted dose curve at least 0.9, where 1 is the maximum)
human Peroxisome Proliferator-activated Receptor delta (PPARd), PPARD (gene 5467), sequence (Q03181 whole entry, looked up, the tested form may be a part): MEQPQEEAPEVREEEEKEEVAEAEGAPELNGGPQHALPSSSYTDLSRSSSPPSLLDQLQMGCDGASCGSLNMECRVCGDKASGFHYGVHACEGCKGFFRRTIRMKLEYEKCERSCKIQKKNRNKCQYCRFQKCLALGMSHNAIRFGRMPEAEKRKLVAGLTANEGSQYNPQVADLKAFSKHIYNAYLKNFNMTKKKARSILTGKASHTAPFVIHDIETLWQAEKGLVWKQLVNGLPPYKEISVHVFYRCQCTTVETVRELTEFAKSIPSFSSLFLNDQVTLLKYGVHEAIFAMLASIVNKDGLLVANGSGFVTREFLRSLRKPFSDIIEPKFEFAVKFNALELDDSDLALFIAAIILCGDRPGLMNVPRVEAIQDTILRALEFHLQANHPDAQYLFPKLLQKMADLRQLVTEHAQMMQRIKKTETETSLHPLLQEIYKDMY
Procedure, shortened: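 Transient HepG2 transfection (multiple GAL4-UAS RTUs, chimeric receptor-Gal4); 24 h dosing; total RNA → oligo(dT) RT → PCR → 6-FAM primer extension → HpaI cut → CE. Positive direction vs DMSO.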

[20] = target: human Retinoic Acid Receptor beta (RARb), RARB (gene 5915) (UniProt P10826); assay: ATG_RARb_TRANS: Attagene TRANS-FACTORIAL HepG2 Assay for human Retinoic Acid Receptor beta (AID 2283004; active = hit-call score of the fitted dose curve at least 0.9, where 1 is the maximum)
human Retinoic Acid Receptor beta (RARb), RARB (gene 5915), sequence (P10826 whole entry, looked up, the tested form may be a part): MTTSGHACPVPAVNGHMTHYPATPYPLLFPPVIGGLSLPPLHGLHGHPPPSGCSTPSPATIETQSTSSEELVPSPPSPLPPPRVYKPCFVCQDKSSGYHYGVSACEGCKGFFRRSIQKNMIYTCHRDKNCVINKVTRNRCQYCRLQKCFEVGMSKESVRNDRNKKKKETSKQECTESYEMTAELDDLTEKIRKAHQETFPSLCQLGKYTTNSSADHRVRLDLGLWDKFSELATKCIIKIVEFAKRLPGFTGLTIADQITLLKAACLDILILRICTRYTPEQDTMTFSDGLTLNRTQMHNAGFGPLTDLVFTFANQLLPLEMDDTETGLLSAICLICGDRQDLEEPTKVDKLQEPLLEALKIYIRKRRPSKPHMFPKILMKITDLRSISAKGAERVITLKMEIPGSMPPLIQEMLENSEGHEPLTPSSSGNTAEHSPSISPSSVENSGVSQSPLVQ
Procedure, shortened: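 Induction of reporter mRNA from a chimeric RARb-Gal4 construct was measured by RT-PCR, FAM labelling, HpaI digestion and capillary electrophoresis. Measurements followed 24 h compound treatment of transiently transfected human HepG2 liver cells, with DMSO as baseline.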

Measured: AC50

OC(c1ccc(Cl)cc1)(c1ccc(Cl)cc1)C(Cl)(Cl)Cl
active: [9] 25.6 µM | [10] 29.1 µM | [11] 14.1 µM | [12] 29 µM | [14] 11.6 µM
not listed: [16] | [17] | [18] | [19] | [20]
inactive: all other assays above

Cc1nc(N(C)C)nc(OC(=O)N(C)C)c1C
not listed: [5] | [8] | [13] | [20]
inactive: all other assays above

N#Cc1c(Cl)cccc1Cl
active: [6] 13.7 µM
not listed: [13] | [16] | [20]
inactive: all other assays above

CC1(C)CCC(=Cc2ccc(Cl)cc2)C1(O)Cn1cncn1 (configuration not stated)
active: [6] 3.91 µM | [7] 13.3 µM
not listed: [5] | [18] | [19]
inactive: all other assays above

CN/C(=N\[N+](=O)[O-])NCc1cnc(Cl)s1
not listed: [5] | [15] | [16] | [17] | [19] | [20]
inactive: all other assays above

COc1cc(Cl)c(OC)cc1Cl
not listed: [16] | [17] | [19]
inactive: all other assays above

CC(C)C1(C)N=C(c2ncccc2C(=O)O)NC1=O (configuration not stated)
not listed: [5] | [13] | [16] | [17] | [20]
inactive: all other assays above

Cc1ccc(N=CN(C)C=Nc2ccc(C)cc2C)c(C)c1
active: [9] 32 µM | [10] 37.6 µM | [11] 16.4 µM | [12] 30.3 µM | [14] 15.3 µM
not listed: [5] | [13] | [15] | [16] | [17] | [19]
inactive: all other assays above

CN=C=S
active: [6] 13.8 µM | [7] 26.1 µM | [15] 50 µM
not listed: [16] | [20]
inactive: all other assays above

CCOc1nc(C(Cl)(Cl)Cl)ns1
active: [6] 22.9 µM | [7] 43.5 µM
not listed: [16] | [17] | [19]
inactive: all other assays above

CSC(=O)c1c(C(F)F)nc(C(F)(F)F)c(C(=O)SC)c1CC(C)C
active: [16] 13.5 µM | [10] 32.6 µM | [14] 15.7 µM | [15] 10.9 µM
not listed: [5] | [13] | [17] | [18]
inactive: all other assays above

Nc1cnn(-c2ccccc2)c(=O)c1Cl
active: [15] 22.4 µM
not listed: [13] | [16] | [17] | [20]
inactive: all other assays above

Cc1cnc(C2=NC(C)(C(C)C)C(=O)N2)c(C(=O)O)c1 (configuration not stated)
active: [6] 13 µM
not listed: [5] | [16] | [19] | [20]
inactive: all other assays above

Cn1c(-c2ccccc2)cc(-c2ccccc2)[n+]1C
active: [10] 3.97 µM
not listed: [5] | [13] | [15] | [16] | [17] | [20]
inactive: all other assays above

Cc1cc(C)nc(Nc2ccccc2)n1
active: [6] 21.6 µM | [7] 12 µM
not listed: [16]
inactive: all other assays above

CC(C)N1C(=O)N(c2ccccc2)CSC1=NC(C)(C)C
active: [9] 22.9 µM | [10] 30.4 µM | [11] 32 µM | [17] 31.2 µM | [14] 16.4 µM
not listed: [13] | [16] | [18] | [20]
inactive: all other assays above
